Reference: PubChem BioAssay AID1159580 (chemical genetic matrix, 2015)
The campaign covered roughly 5,500 compounds. About 2,000 (36%) were called active. Inconclusive results (about 18%) are left out. Rule as the data show it: active = normalized growth mostly below about 0.91 (no sharp cut-off); inconclusive = no clear call, values can overlap the other calls; inactive = mostly above about 0.92. The list shows a part of the results.

Test: chemical genetic growth profiling, strain panel (AID 1159580);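 also: tested at 20 µM; growth read once vehicle control cultures reached saturation at 30 °C; 1 = growth at the plate median or of vehicle wells; lower values mean less growth of the strain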
Settings: S. cerevisiae deletion strains, growth OD
[1] = locus YBR229C, strain ROT2, stronger effect = lower value
[2] = locus YCL061C, strain MRC1, stronger effect = lower value
[3] = locus YDL101C, strain DUN1, stronger effect = lower value
[4] = locus YGR078C, strain PAC10, stronger effect = lower value
[5] = locus YJL187C, strain SWE1, stronger effect = lower value
[6] = locus YJR043C, strain POL32, stronger effect = lower value
[7] = locus YKL190W, strain CNB1, stronger effect = lower value
[8] = locus YLR039C, strain RIC1, stronger effect = lower value
[9] = locus YMR307W, strain GAS1, stronger effect = lower value
[10] = locus YNL153C, strain GIM3, stronger effect = lower value
[11] = locus YPL055C, strain LGE1, stronger effect = lower value
[12] = locus YPL241C, strain CIN2, stronger effect = lower value
[13] = locus YGR229C, strain SMI1, stronger effect = lower value
[14] = locus YJR075W, strain HOC1, stronger effect = lower value
[15] = locus YMR263W, strain SAP30, stronger effect = lower value
[16] = locus YNL322C, strain KRE1, stronger effect = lower value

Measured: normalized growth

COC(=O)[C@@H]1OC(=O)C2OC23[C@@]1(C)CCC1[C@@]2(C)CCC(=O)C(C)(C)C2C[C@@H](OC(C)=O)[C@]13C (some centres undefined)
inactive: locus YAL021C, strain ccr4, stronger effect = lower value 1.01 | locus YAL026C, strain drs2, stronger effect = lower value 1.01 | locus YAL030W, strain snc1, stronger effect = lower value 1.01 | locus YBL061C, strain skt5, stronger effect = lower value 1.01 | locus YBR009C, strain hhf1, stronger effect = lower value 1.01 | locus YBR021W, strain FUR4, stronger effect = lower value 1.03 | locus YBR023C, strain chs3, stronger effect = lower value 1.01 | locus YBR171W, strain sec66, stronger effect = lower value 1.02 | [1] 1.01 | locus YBR231C, strain swc5, stronger effect = lower value 1.01 | locus YBR279W, strain paf1, stronger effect = lower value 1.02 | locus YCL011C, strain gbp2, stronger effect = lower value 1.01 | locus YCL016C, strain dcc1, stronger effect = lower value 1.02 | locus YCL029C, strain bik1, stronger effect = lower value 1.04 | [2] 1.01 | locus YCL069W, strain vba3, stronger effect = lower value 1.01 | locus YCR088W, strain abp1, stronger effect = lower value 1.02 | locus YDL005C, strain med2, stronger effect = lower value 1.02 | locus YDL035C, strain GPR1, stronger effect = lower value 1.05 | locus YDL040C, strain nat1, stronger effect = lower value 1.02 | locus YDL074C, strain BRE1, stronger effect = lower value 1.14 | [3] 1.04 | locus YDL185W, strain tfp1, stronger effect = lower value 1.01 | locus YDL192W, strain arf1, stronger effect = lower value 1.02 | locus YDR001C, strain nth1, stronger effect = lower value 1.01 | locus YDR069C, strain doa4, stronger effect = lower value 1.02 | locus YDR101C, strain arx1, stronger effect = lower value 1.01 | locus YDR137W, strain rgp1, stronger effect = lower value 1.01 | locus YDR159W, strain sac3, stronger effect = lower value 1.01 | locus YDR162C, strain NBP2, stronger effect = lower value 1.04 | locus YDR195W, strain ref2 0.999 | locus YDR297W, strain sur2, stronger effect = lower value 1.01 | locus YDR318W, strain mcm21, stronger effect = lower value 1.02 | locus YDR334W, strain swr1, stronger effect = lower value 1.02 | locus YDR335W, strain msn5, stronger effect = lower value 1.02 | locus YDR388W, stronger effect = lower value 1.01 | locus YDR392W, strain spt3, stronger effect = lower value 1.01 | locus YDR502C, strain sam2, stronger effect = lower value 1.01 | locus YEL003W, strain gim4, stronger effect = lower value 1.02 | locus YEL037C, strain rad23, stronger effect = lower value 1.02 | locus YEL061C, strain CIN8 (second series), stronger effect = lower value 1.03 | locus YER015W, strain faa2, stronger effect = lower value 1.02 | locus YER016W, strain bim1, stronger effect = lower value 1.02 | locus YER110C, stronger effect = lower value 0.992 | locus YER111C, strain swi4, stronger effect = lower value 1.01 | locus YER155C, strain BEM2 (second series), stronger effect = lower value 1.03 | locus YER155C, strain BEM2, stronger effect = lower value 1 | locus YER167W, strain BCK2, stronger effect = lower value 1.01 | locus YFR010W, strain ubp6, stronger effect = lower value 1.01 | locus YGL078C, strain dbp3, stronger effect = lower value 1 | locus YGL086W, strain mad1, stronger effect = lower value 1.02 | locus YGL167C, strain pmr1, stronger effect = lower value 1.02 | locus YGL173C, strain kem1, stronger effect = lower value 1.01 | locus YGL227W, strain vid30, stronger effect = lower value 1.02 | locus YGL240W, strain doc1, stronger effect = lower value 1.02 | locus YGL248W, strain PDE1, stronger effect = lower value 1.05 | locus YGL253W, strain hxk2, stronger effect = lower value 1.01 | [4] 1.05 | locus YGR135W, strain pre9, stronger effect = lower value 1.05 | locus YGR252W, strain gcn5, stronger effect = lower value 1.08 | locus YHR013C, strain ard1, stronger effect = lower value 1.02 | locus YHR027C, strain rpn1, stronger effect = lower value 1.02 | locus YHR079C, strain IRE1 (second series), stronger effect = lower value 0.995 | locus YHR094C, strain hxt1, stronger effect = lower value 0.992 | locus YHR129C, strain ARP1, stronger effect = lower value 1.03 | locus YHR142W, strain chs7, stronger effect = lower value 1.03 | locus YHR200W, strain rpn10, stronger effect = lower value 1.02 | locus YIL066C, strain RNR3, stronger effect = lower value 1.02 | locus YIL073C, strain SPO22, stronger effect = lower value 1.1 | locus YIL125W, strain kgd1, stronger effect = lower value 1.01 | locus YIR030C, strain dcg1, stronger effect = lower value 0.991 | locus YJL092W, strain hpr5, stronger effect = lower value 1.01 | locus YJL095W, strain BCK1 (second series), stronger effect = lower value 1.01 | locus YJL095W, strain BCK1, stronger effect = lower value 1.1 | locus YJL115W, strain asf1, stronger effect = lower value 1 | locus YJL129C, strain trk1, stronger effect = lower value 1.03 | locus YJL134W, strain LCB3, stronger effect = lower value 1.01 | locus YJL154C, strain vps35, stronger effect = lower value 1.03 | locus YJL164C, strain tpk1, stronger effect = lower value 1.03 | locus YJL166W, strain qcr8, stronger effect = lower value 1.01 | locus YJL168C, strain set2, stronger effect = lower value 1.01 | locus YJL187C, strain SWE1 (second series), stronger effect = lower value 1.03 | [5] 1.02 | [6] 1.09 | locus YKL009W, strain mrt4, stronger effect = lower value 1 | locus YKL068W, stronger effect = lower value 1.01 | locus YKL085W, strain MDH1 (second series), stronger effect = lower value 0.994 | locus YKL085W, strain MDH1, stronger effect = lower value 0.994 | locus YKL160W, strain elf1, stronger effect = lower value 1.02 | [7] 1.02 | locus YKR001C, strain vps1, stronger effect = lower value 1.06 | locus YKR026C, strain gcn3, stronger effect = lower value 1.02 | locus YKR091W, strain srl3, stronger effect = lower value 1.02 | locus YLL001W, strain dnm1, stronger effect = lower value 1.01 | locus YLL026W, stronger effect = lower value 1.02 | locus YLL041C, strain sdh2, stronger effect = lower value 1.01 | locus YLR027C, strain aat2, stronger effect = lower value 1.03 | [8] 1.13 | locus YLR058C, strain SHM2, stronger effect = lower value 1.04 | locus YLR102C, strain apc9, stronger effect = lower value 0.99 | locus YLR221C, strain rsa3, stronger effect = lower value 1.01 | locus YLR258W, strain gsy2, stronger effect = lower value 1.01 | locus YLR262C, strain YPT6 (second series), stronger effect = lower value 1.03 | locus YLR268W, strain sec22, stronger effect = lower value 1.04 | locus YLR320W, strain mms22, stronger effect = lower value 1.02 | locus YLR330W, strain CHS5, stronger effect = lower value 1.01 | locus YLR342W, strain FKS1 (second series), stronger effect = lower value 1.03 | locus YLR342W, strain FKS1, stronger effect = lower value 1.02 | locus YLR357W, strain rsc2, stronger effect = lower value 1 | locus YLR370C, strain arc18, stronger effect = lower value 1.01 | locus YLR371W, strain rom2, stronger effect = lower value 1.02 | locus YLR384C, strain iki3, stronger effect = lower value 1.04 | locus YLR418C, strain cdc73, stronger effect = lower value 1.06 | locus YML016C, strain PPZ1, stronger effect = lower value 1.01 | locus YML032C, strain rad52, stronger effect = lower value 0.992 | locus YML120C, strain ndi1, stronger effect = lower value 1.02 | locus YML124C, strain tub3, stronger effect = lower value 0.99 | locus YMR058W, strain fet3, stronger effect = lower value 1.01 | locus YMR078C, strain ctf18, stronger effect = lower value 0.998 | locus YMR125W, strain sto1, stronger effect = lower value 1.02 | locus YMR129W, stronger effect = lower value 1.01 | locus YMR205C, strain PFK2, stronger effect = lower value 1.02 | locus YMR223W, strain ubp8, stronger effect = lower value 1.01 | locus YMR231W, strain pep5, stronger effect = lower value 1 | [9] 1.2 | locus YNL067W, strain RPL9B, stronger effect = lower value 1.03 | locus YNL071W, strain lat1, stronger effect = lower value 1.02 | [10] 1.06 | locus YNL209W, strain ssb2, stronger effect = lower value 1.02 | locus YNL233W, strain BNI4, stronger effect = lower value 1.08 | locus YNL248C, strain rpa49, stronger effect = lower value 1.01 | locus YNL250W, strain rad50, stronger effect = lower value 1.01 | locus YNL271C, strain bni1, stronger effect = lower value 0.997 | locus YNL298W, strain CLA4, stronger effect = lower value 1.01 | locus YNL307C, strain MCK1, stronger effect = lower value 0.995 | locus YNL322C, strain KRE1 (second series), stronger effect = lower value 1.02 | locus YNR049C, strain mso1, stronger effect = lower value 1.01 | locus YNR052C, strain pop2, stronger effect = lower value 0.989 | locus YOL012C, strain htz1 1.07 | locus YOL147C, strain pex11, stronger effect = lower value 1 | locus YOR001W, strain rrp6, stronger effect = lower value 1.02 | locus YOR061W, strain CKA2, stronger effect = lower value 1.02 | locus YOR069W, strain VPS5, stronger effect = lower value 1.01 | locus YOR070C, strain gyp1, stronger effect = lower value 1 | locus YOR080W, strain dia2, stronger effect = lower value 1.01 | locus YOR083W, strain WHI5, stronger effect = lower value 1.02 | locus YOR106W, strain vam3, stronger effect = lower value 1.01 | locus YOR136W, strain idh2, stronger effect = lower value 0.993 | locus YOR144C, strain elg1, stronger effect = lower value 0.993 | locus YOR184W, strain ser1, stronger effect = lower value 1.03 | locus YOR265W, strain rbl2, stronger effect = lower value 1.01 | locus YOR270C, strain vph1, stronger effect = lower value 1.05 | locus YOR290C, strain snf2, stronger effect = lower value 1.02 | locus YOR316C, strain cot1, stronger effect = lower value 1 | locus YPL051W, strain arl3, stronger effect = lower value 0.993 | [11] 1.11 | locus YPL078C, strain atp4, stronger effect = lower value 1.01 | locus YPL106C, strain sse1, stronger effect = lower value 1.01 | locus YPL240C, strain hsp82, stronger effect = lower value 1.01 | [12] 1.01 | locus YPR119W, strain clb2, stronger effect = lower value 0.993 | locus YPR141C, strain kar3, stronger effect = lower value 0.994 | locus YPR163C, strain tif3, stronger effect = lower value 1.01 | locus YPR167C, strain met16, stronger effect = lower value 1.01 | strain wtn01, stronger effect = lower value 1.02

CC(C)c1ccc2c(c1)c(SC(C)(C)C)c(CC(C)(C)C(=O)O)n2Cc1ccc(Cl)cc1
inactive: locus YAL040C, strain CLN3, stronger effect = lower value 1.02 | locus YCL061C, strain MRC1 (second series), stronger effect = lower value 1 | locus YDR363W, strain ESC2, stronger effect = lower value 1 | locus YER002W, strain NOP16, stronger effect = lower value 1.03 | [13] 1.03 | [14] 1.02 | [15] 1.01 | [9] 1 | locus YNL128W, strain TEP1, stronger effect = lower value 0.967 | [10] 0.972 | locus YNL175C, strain NOP13, stronger effect = lower value 1.01 | locus YNL197C, strain WHI3, stronger effect = lower value 1.01 | locus YNL224C, strain SQS1, stronger effect = lower value 1.01 | [16] 1.01 | locus YOR083W, strain WHI5 (second series), stronger effect = lower value 0.992

NC(=O)N[C@@H]1O[C@H](CO)[C@@H](O)[C@H](O)[C@H]1O
inactive: locus YAL013W, strain DEP1, stronger effect = lower value 1.03 | [1] 1.01 | [2] 0.987 | [3] 0.994 | locus YDR150W, strain NUM1, stronger effect = lower value 0.992 | locus YEL061C, strain CIN8, stronger effect = lower value 1.02 | [4] 0.993 | [13] 1 | locus YHR030C, strain SLT2, stronger effect = lower value 1 | locus YHR087W, strain rtc3, stronger effect = lower value 1.01 | [5] 1.01 | [6] 0.975 | [14] 1 | [7] 1.01 | [8] 1.02 | locus YLR058C, strain SHM2 (second series), stronger effect = lower value 1.01 | locus YLR085C, strain ARP6, stronger effect = lower value 1.07 | locus YLR262C, strain YPT6, stronger effect = lower value 0.981 | locus YML094W, strain GIM5, stronger effect = lower value 1.02 | locus YMR219W, strain ESC1, stronger effect = lower value 1.01 | [15] 0.999 | [9] 1.02 | [10] 0.989 | locus YNL298W, strain CLA4 (second series), stronger effect = lower value 1.05 | [16] 1 | locus YNR030W, strain Alg12, stronger effect = lower value 1.02 | [11] 1.04 | [12] 1.04 | locus YPR135W, strain CTF4, stronger effect = lower value 0.98
